From PubChem BioAssay
Compounds with a hit are over-represented: about 11% of the library has one in this group of screens.
ALDH1A1 inh: blocks purified human ALDH1A1 activity; Potency, µM (doses to about 75.3 µM), for inactives: top-dose activity, negative = inhibition, hits mostly inhibitors; P00352; AID 1030; 220,000 compounds, 7.3% hits; Purified ALDH1A1, NADH fluorescence, propionaldehyde substrate; active = well fitted inhibition curve with a large enough effect, not every such curve was filed as active; inconclusive = small, poorly fitted or top-dose-only effect, or another doubt; inactive = no such curve, though single readings can be large or run the other way;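 also: potency is read from the fitted curve at half-maximal effect; plate controls were no enzyme wells and a reference inhibitor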
Target sequence (P00352 whole entry, looked up): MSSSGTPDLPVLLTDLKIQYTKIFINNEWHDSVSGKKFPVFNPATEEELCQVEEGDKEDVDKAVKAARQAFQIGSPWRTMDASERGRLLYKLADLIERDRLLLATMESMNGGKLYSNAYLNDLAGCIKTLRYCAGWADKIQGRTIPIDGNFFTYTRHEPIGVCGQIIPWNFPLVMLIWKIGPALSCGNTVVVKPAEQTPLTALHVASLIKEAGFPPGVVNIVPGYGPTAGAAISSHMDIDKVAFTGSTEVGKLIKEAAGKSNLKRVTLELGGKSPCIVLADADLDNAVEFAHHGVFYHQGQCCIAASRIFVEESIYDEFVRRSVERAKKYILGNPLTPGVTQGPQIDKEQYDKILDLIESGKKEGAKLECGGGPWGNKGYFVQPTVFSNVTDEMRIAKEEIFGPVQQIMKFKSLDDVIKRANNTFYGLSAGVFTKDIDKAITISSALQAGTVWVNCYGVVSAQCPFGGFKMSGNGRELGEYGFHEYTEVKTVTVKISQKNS
IMPase cell inh: cell-permeable inhibitors of inositol monophosphatase (IMPase); P97697; CHO-M1 cells, IP1 accumulation, HTRF TR-FRET ratio; inhibition (IP1 accumulation), % at 46.1 µM; 120,000 tested, under 10 active; AID 901; active = well fitted curve in the direction sought with a large enough effect in the signal ratio, not every such curve was filed as active; inconclusive = small, poorly fitted or top-dose-only effect, or a change in a side signal; inactive = no such curve, though single readings can be large or run the other way; the % refers to the signal ratio;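 also: cells stimulated with carbachol in lithium chloride buffer; plate controls were DMSO basal wells for no effect and reference inhibitor wells for full effect; higher means more IMPase inhibition seen as more IP1 and lower FRET ratio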
Target sequence (P97697 whole entry, looked up): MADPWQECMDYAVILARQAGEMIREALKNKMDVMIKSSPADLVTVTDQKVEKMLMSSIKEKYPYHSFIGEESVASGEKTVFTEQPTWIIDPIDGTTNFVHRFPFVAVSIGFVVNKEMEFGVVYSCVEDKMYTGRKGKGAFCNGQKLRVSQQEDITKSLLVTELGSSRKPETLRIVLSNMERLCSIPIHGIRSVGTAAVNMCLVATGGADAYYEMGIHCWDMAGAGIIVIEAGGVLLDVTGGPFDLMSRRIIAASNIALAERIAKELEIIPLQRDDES
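Seeded CHO-M1 cells were dosed with compound at up to 46 uM, stimulated with carbachol for 30 min, then lysed in IP-One detection reagents. Higher IP1 lowers the TR-FRET signal.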
IMPase Li cell: membrane-permeable IMPase blocker, potentiated with lithium; CHO-M1 cells, IP1 TR-FRET (IP-One), carbachol + lithium; Potency, µM (highest dose often 59.4 µM), without a hit: at the highest dose activity, negative = IMPase inhibition, actives largely listed as inhibitors; 210,000 compounds, 0.35% hits; AID 1457;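 also: IP1 builds up when IMPase is blocked and the TR-FRET signal falls; potency is read from the fitted curve at half-maximal effect; plate controls were basal vehicle for no effect and high inhibitor control for full effect; nearly all actives have a fitted effect of over 50% in size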
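CHO-M1, 2000 cells/well, 16–30 h culture; cpd + low Li+, 30 min 37C; lysis with d2-IP1/Eu-anti-IP1 Ab, 10 min RT; TR-FRET 665/620 ratio and 620 channel; AC50 via Hill.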
HPGD inh: HPGD (human) dehydrogenase inhibition; P15428; purified HPGD, NADH fluorescence kinetic, PGE2 substrate; Potency, µM, for the others: top-dose activity change, negative = inhibition, most hits filed as inhibitors; 150,000 compounds, 4.3% hits; AID 894; active = well fitted inhibition curve with a large enough effect, not every such curve was filed as active; inconclusive = small, poorly fitted or top-dose-only effect, or another doubt; inactive = no such curve, though single readings can be large or run the other way; also: potency is read from the fitted curve at half-maximal effect
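NADH formation kinetics: reaction with 30 uM PGE2 and 1 mM NAD+ (final), 20 nM enzyme, Tris-HCl pH 8 with Tween 20, after 15 min compound preincubation at room temperature. Fluorescence change, last versus first of five reads.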
NPSR antagonist: antagonists of human neuropeptide S receptor cAMP signaling; Q6W5P4; CHO-NPSR cells, cAMP TR-FRET, antagonist mode; Potency, µM (doses to about 38.3 µM), inactives show at the top dose activity change, negative = inhibition, most hits filed as inhibitors; 220,000 compounds, 1% hits; AID 1461; also: potency is read from the fitted curve at half-maximal effect; nearly all actives have a fitted effect of over 50% in size
PNC inhibitor: perinucleolar compartment assembly inhibition | AID 2417 | activity change (PNC), negative = inhibition, % at 10 µM | 140,000 compounds, 3.1% hits | PC3M PTB-GFP, PNC prevalence imaging, 16 h; active compounds read low;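 active = readout at or below -70, meaning at least 70% loss of cells showing the perinucleolar compartment, a nuclear body marking cancer cells; inconclusive = readout between -30 and a set limit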;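 also: plate controls were DMSO wells for no effect and camptothecin positive control wells for full effect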
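Compounds are pinned in duplicate onto adhered PC3M cells stably expressing GFP-tagged PTB and incubated 16 h at 37 C. Cells are then fixed, nuclei stained with Hoechst, and PNC-positive cells counted.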
The depositor's hits bear a star; [ ] = another dose, or the depositor's remark. Unless noted, calls follow the shape of the dose curve; as a rule, active = well fitted curve in the direction sought with a large enough effect; inconclusive = small, poorly fitted or top-dose-only effect, or another doubt; inactive = no such curve, though single readings can be large; an effect the other way counts as inactive or inconclusive. Unless noted, % is scaled to controls: 0 for no effect and ±100 for the full control effect.

What do the screens show for `Cc1cc(C)c(-n2c(C)cc(/C=C3/NC(=O)NC3=O)c2C)c(C)c1`?
ALDH1A1 inh: 14µM*; IMPase cell inh: 13; IMPase Li cell: 13%[38.3 µM]; HPGD inh: -19%; NPSR antagonist: -21%[46.1 µM]; PNC inhibitor: 68

Results for O=C(CCl)N1N=C(c2cccs2)CC1c1ccco1 (stereo not drawn) ?
ALDH1A1 inh: 0.45µM*; IMPase Li cell: 14%; NPSR antagonist: inconclusive

Results for COc1cccc(OCc2nnc(SCC(=O)NCc3ccco3)n2CCc2ccccc2)c1 ?
ALDH1A1 inh: 22µM*; IMPase cell inh: 7; IMPase Li cell: -6%[38.3 µM]; HPGD inh: -23%; NPSR antagonist: -9%[46.1 µM]; PNC inhibitor: 42

How did O=C(Nc1nc(-c2cccs2)c(C(=O)C(F)(F)F)s1)c1ccco1 do in these assays?
ALDH1A1 inh: 3%; IMPase Li cell: 10µM*; NPSR antagonist: 10µM*

Results for C=CCNC(=S)NNc1nc(Nc2ccccc2)nc(N2CCCCC2)n1 ?
ALDH1A1 inh: 16µM*; IMPase Li cell: 7%; NPSR antagonist: inconclusive

What do the screens show for `O=C(CSc1nnnn1C1CCCCC1)Nc1nc2c(s1)CCCC2`?
ALDH1A1 inh: 7.9µM*; IMPase cell inh: inconclusive; IMPase Li cell: -11%[38.3 µM]; HPGD inh: -7%; NPSR antagonist: -23%[46.1 µM]; PNC inhibitor: 24

What do the screens show for `Cc1c(CCO)c(=O)n(C)n1C(=O)c1ccc(Cl)cc1`?
ALDH1A1 inh: -3%; IMPase cell inh: 8; IMPase Li cell: 6%[38.3 µM]; HPGD inh: -12%; NPSR antagonist: -6%[46.1 µM]; PNC inhibitor: 80

Results for Cc1ccc(S(=O)(=O)N/N=C/c2ccc(OC3CSC3)cc2)cc1 ?
ALDH1A1 inh: -3%; IMPase cell inh: 8; IMPase Li cell: -3%[38.3 µM]; HPGD inh: -9%; NPSR antagonist: -24%[46.1 µM]; PNC inhibitor: -16

How did COCCn1c(C)cc(C2=NNC(=Nc3ccccc3)SC2)c1C do in these assays?
ALDH1A1 inh: inconclusive; IMPase cell inh: -1; IMPase Li cell: 21%[38.3 µM]; HPGD inh: -15%; NPSR antagonist: -4%[46.1 µM]; PNC inhibitor: 2

Results for CN1CC(=O)N(CC(=O)NCc2ccc(F)cc2)c2ccccc2C1=O ?
ALDH1A1 inh: -4%; IMPase cell inh: -9; IMPase Li cell: 28%[38.3 µM]; HPGD inh: -8%; NPSR antagonist: 31%[46.1 µM]; PNC inhibitor: -8

What do the screens show for `N/C(Cc1ccc([N+](=O)[O-])cc1)=N\OC(=O)c1ccc(Br)o1`?
ALDH1A1 inh: 1%; IMPase Li cell: 1%; HPGD inh: 0%; NPSR antagonist: 5%; PNC inhibitor: -9

How did COc1ccc(C(=O)OCC(=O)NCc2ccc3c(c2)OCO3)cc1[N+](=O)[O-] do in these assays?
ALDH1A1 inh: 5µM*; IMPase cell inh: 2; IMPase Li cell: 6%; HPGD inh: -2%; NPSR antagonist: -12%[46.1 µM]; PNC inhibitor: -107*

What do the screens show for `COc1ccccc1NC(=O)CSC(N)=O`?
ALDH1A1 inh: 1.6µM*; IMPase cell inh: 1; IMPase Li cell: -8%[38.3 µM]; HPGD inh: -4%; NPSR antagonist: -7%[46.1 µM]; PNC inhibitor: 21

Results for O=C(N/N=C/c1ccsc1)c1cc(-c2ccncc2)nc2ccccc12 ?
ALDH1A1 inh: -9%; IMPase Li cell: -8%; HPGD inh: -8%; NPSR antagonist: 15%; PNC inhibitor: -114*

Results for Cn1cc(S(=O)(=O)N2CCN(Cc3ccccc3)CC2)c(=O)n(C)c1=O ?
ALDH1A1 inh: -18%; IMPase cell inh: -2; IMPase Li cell: -11%[38.3 µM]; HPGD inh: -9%; NPSR antagonist: -3%[46.1 µM]; PNC inhibitor: inconclusive

Results for Cc1cc(C=O)c(C)n1-c1ccc2c(c1)OCO2 ?
ALDH1A1 inh: 1.4µM*; IMPase Li cell: 10%; NPSR antagonist: 16%

Results for CCOC(=O)C1=C(C)OC(N)=C(C#N)C1c1c(C)nn(-c2ccc(C)cc2)c1Cl (stereo not drawn) ?
ALDH1A1 inh: 8%; IMPase cell inh: -6; IMPase Li cell: 12%[38.3 µM]; HPGD inh: -16%; NPSR antagonist: -25%[46.1 µM]; PNC inhibitor: inconclusive

How did O=c1[nH]c2ccccc2n1CCCSc1cnc2ccccc2n1 do in these assays?
ALDH1A1 inh: -2%; IMPase cell inh: 5; IMPase Li cell: 22%[38.3 µM]; HPGD inh: -12%; NPSR antagonist: -15%[46.1 µM]; PNC inhibitor: -9

What do the screens show for `CCOC(=O)N1CCN(C(=O)C2CCN(Cc3ccc(O)c(OCC)c3)CC2)CC1`?
ALDH1A1 inh: inconclusive; IMPase Li cell: 4%; NPSR antagonist: 15%

What do the screens show for `c1ccc2[nH]c(SN3CCOCC3)nc2c1`?
ALDH1A1 inh: 0.79µM*; IMPase cell inh: 18; IMPase Li cell: -3%; HPGD inh: 11µM*; NPSR antagonist: -13%[46.1 µM]; PNC inhibitor: 6

Results for O=C1C2Sc3[nH]c(=O)sc3C(c3ccccc3)C2C(=O)N1c1ccccc1 (stereo not drawn) ?
ALDH1A1 inh: inconclusive; IMPase cell inh: -1; IMPase Li cell: -3%[38.3 µM]; HPGD inh: -17%; NPSR antagonist: -16%[46.1 µM]; PNC inhibitor: -20

What do the screens show for `CCOC(=O)Cn1c2ccc(F)cc2c2nc(C)sc21`?
ALDH1A1 inh: inconclusive; IMPase Li cell: 9%; NPSR antagonist: -14%

How did Cc1cc(=O)oc(C)c1C(=O)N1CCCc2ccccc21 do in these assays?
ALDH1A1 inh: -2%; IMPase cell inh: 5; IMPase Li cell: -5%[38.3 µM]; HPGD inh: 1%; NPSR antagonist: -3%[46.1 µM]; PNC inhibitor: 45

Results for CCOC(=O)C(=Cc1ccc(-n2cncn2)cc1)C(=O)OCC ?
ALDH1A1 inh: -7%; IMPase Li cell: 13%; NPSR antagonist: -53%

How did Cc1oc2c(CN3CCCC3)c(O)ccc2c(=O)c1-c1ccc(Cl)cc1 do in these assays?
ALDH1A1 inh: inconclusive; IMPase cell inh: -14; IMPase Li cell: -21%[38.3 µM]; HPGD inh: inconclusive; NPSR antagonist: -11%[46.1 µM]; PNC inhibitor: -6

What do the screens show for `Cc1cccc(CSCCNC(=O)CCSc2ccccc2)c1`?
ALDH1A1 inh: inconclusive; IMPase Li cell: 2%; HPGD inh: 28µM*; NPSR antagonist: -4%; PNC inhibitor: -24

What do the screens show for `CCOc1cc(/C=C2\SC(=N)N(c3nonc3N)C2=O)ccc1OCCN1CCOCC1`?
ALDH1A1 inh: 6%; IMPase Li cell: 7%; NPSR antagonist: 39%

What do the screens show for `Cc1ccc(OCc2ccc(C(=O)Nc3c(C)nn(Cc4c(F)c(F)c(F)c(F)c4F)c3C)o2)c([N+](=O)[O-])c1`?
ALDH1A1 inh: inconclusive; IMPase cell inh: 5; IMPase Li cell: 22%[38.3 µM]; HPGD inh: -19%; NPSR antagonist: -23%[46.1 µM]; PNC inhibitor: -28

How did O=C(CCCCCNC(=O)c1ccccc1)C[N+](=O)[O-] do in these assays?
ALDH1A1 inh: 2.2µM*; IMPase Li cell: 14%; NPSR antagonist: -1%

Results for O=C(O)c1ccccc1NC(=S)NC(=O)c1cccc2ccccc12 ?
ALDH1A1 inh: inconclusive; IMPase Li cell: 0%; NPSR antagonist: 1%
